Experimental data taken from PubChem BioAssay AID2284348 (EPA ToxCast).
Inconclusive results are not listed. Activity calls are given as the source filed them. How the source made its calls: active means hit-call score of the fitted dose curve at least 0.9, where 1 is the maximum; inconclusive means response in the unintended direction; inactive means score below 0.9.

test system: Japanese medaka Peroxisome Proliferator-activated Receptor alpha (PPARa), gene 100304458; experiment: ATG_jmPPARa_EcoTox2: Attagene TRANS-FACTORIAL EcoTox-2 HepG2 Assay for Japanese medaka Peroxisome Proliferator-activated Receptor alpha (PPARa)
Protocol: ATG_EcoTox2 is a cell-based, multiplexed assay created by modifying the existing Attagene TRANS-FACTORIAL system to include a panel of nuclear receptors from some or all the following species: human (Homo sapiens), african clawed frog (Xenopus laevis), rainbow trout (Oncorhynchus mykiss), japanese medaka (Oryzias latipes), and zebrafish (Danio rerio). The ECOTOX2-FACTORIAL format uses HepG2, a human liver cell line, with measurements taken at 24 hours after chemical dosing in a 24-well plate. ATG_jmPPARa_EcoTox2 is one of 29 assay components calculated in the ATG_EcoTox2 assay. It is designed to make measurements of mRNA induction, a form of inducible reporter, as detected with fluorescence intensity signals by Reverse transcription polymerase chain reaction (RT-PCR) and Capillary electrophoresis technology.The assay endpoint ATG_jmPPARa_EcoTox2 was analyzed in the positive analysis fitting direction relative to DMSO as the negative control and baseline of activity. Using a type of inducible reporter, measures of mRNA for gain-of-signal activity can be used to understand the reporter gene at the transcription factor-level as they relate to the gene PPARa. Furthermore, this assay endpoint can be referred to as a […], because this assay has produced multiple assay endpoints where this one serves a reporter gene function. To generalize the intended target to other relatable targets, this assay endpoint is annotated to the nuclear receptor intended target family, where the subfamily is non-steroidal.
Human liver HepG2 cells are transiently transfected with multiple reporter transcription units (MRTUs) in 6-well plates using FuGene 6 reagent (Roche; 3 ml FuGene/1 mg DNA). The MRTU constructs are regulated by a cis-regulating element (promoter). Each RTU expresses a GAL4-UAS that regulates the transcription of a nearby target reporter gene sequence. A major difference between the CIS and TRANS system is that in CIS activities of endogenous TFs are measured, whereas the TRANS assay evaluates changes in activities of exogenous, chimeric NR-Gal4 proteins. […] At the end of 24 hour incubation, total RNA was isolated using TriZol reagent (Invitrogen). The isolated RNA is then reverse-transcribed using oligo(dT) primer and Mo-MLV reverse transcriptase (Invitrogen) with DNAse I (Ambion) treatment for 30 min. The one-tenth of the produced cDNA was amplified by PCR using Taq DNA polymerase (Invitrogen) and two reporter sequence-specific primers. […] The fragments were purified using Qiaquick PCR columns (Qiagen), analyzed on an ABI 3130xL genetic analyzer (Applied Biosystems) with peak positions identified by using a set of X-rhodamine (ROX)-labeled MapMarker1000 molecular weight standards (BioVentures). […]

SMILES	outcome	AC50
O=S(=O)(O)C(F)(F)C(F)(F)C(F)(F)C(F)(F)C(F)(F)C(F)(F)F	inactive	–
[Cl][Sn]([c]1ccccc1)([c]1ccccc1)[c]1ccccc1	–	0.473 µM (active)
O=C(O)C(F)(F)C(F)(F)C(F)(F)C(F)(F)C(F)(F)C(F)(F)C(F)(F)F	–	75 µM (active)
CCCCOCN(C(=O)CCl)c1c(CC)cccc1CC	–	50 µM (active)
